Most compounds without a hit are left out; they make up all but 2.4% or so of the library.
PGK inhibitor – qHTS Assay to Find Inhibitors of Phosphoglycerate Kinase | PGK/GAPDH coupled, Kinase-Glo luminescence, 60 min | Potency, µM (highest dose often 57.5 µM), without a hit: at the highest dose activity change, negative = inhibition, most hits filed as inhibitors | 380,000 compounds, 0.043% hits | Phosphoglycerate kinase, glycosomal (Trypanosoma brucei brucei), P07378; further: on the % scale 0 is the no-effect control and ±100 the full control effect; nearly all actives have a fitted effect of over 60% in size
Target sequence (P07378 whole entry, looked up): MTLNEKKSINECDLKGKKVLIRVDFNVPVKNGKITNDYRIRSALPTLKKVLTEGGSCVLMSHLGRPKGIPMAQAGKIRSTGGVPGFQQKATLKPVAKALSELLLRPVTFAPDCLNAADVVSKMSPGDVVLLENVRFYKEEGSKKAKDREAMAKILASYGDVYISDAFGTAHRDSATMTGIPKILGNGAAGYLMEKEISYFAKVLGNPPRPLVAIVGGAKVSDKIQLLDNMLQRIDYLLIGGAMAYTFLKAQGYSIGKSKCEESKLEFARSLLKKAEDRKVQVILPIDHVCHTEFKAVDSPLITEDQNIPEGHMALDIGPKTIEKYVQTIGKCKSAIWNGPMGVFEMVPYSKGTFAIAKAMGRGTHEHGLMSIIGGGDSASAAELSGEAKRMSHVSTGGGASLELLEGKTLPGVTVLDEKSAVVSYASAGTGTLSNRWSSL
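Luminescent ATP detection (Kinase-Glo Plus) follows a 60-minute room-temperature incubation, with wells lacking PGK as controls. Buffer: 100 mM TEA (pH 7.6), 5 mM MgCl2, 0.01% Tween-20. Coupling enzyme GAPDH (100 nM final) supplies unstable 1,3-BPG in-well.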
Rango-impB inh – qHTS Assay for Inhibitors of Rango (Ran-regulated importin-beta cargo) - Importin beta complex formation; Importin subunit beta-1 (Homo sapiens), Q14974; Rango CFP/YFP FRET sensor + importin beta, 45 min; Potency, µM (highest dose often 92.2 µM), inactives show at the top dose inhibition of complex formation; 340,000 compounds, 0.031% hits; AID 540263, 2011; calls by dose curve;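 further: 0% = DMSO wells and 100% = buffer wells lacking importin beta; nearly all actives have a fitted effect of over 15% in size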
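Inhibition scored from the CFP 486 nm/YFP 530 nm FRET ratio 45 min after adding 0.125 microM importin beta to 50 nM Rango biosensor preincubated 5 min with compound (room temperature, PBS with DTT, Tween-20, BSA). No-importin wells as positive control.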
Tb PFK block – qHTS Assay to Find Inhibitors of T. brucei phosphofructokinase | ATP-dependent 6-phosphofructokinase (Trypanosoma brucei brucei), O15648 | 330,000 compounds, 0.17% hits | T. brucei PFK, ADP-Glo luminescence | Potency, µM (top dose mostly 57.5 µM), for inactives: at the highest dose activity, negative = inhibition, most hits filed as inhibitors | AID 485367, 2010;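 further: 0% = uninhibited 1x PFK enzyme wells and -100% = no-enzyme wells; nearly all actives have a fitted effect of over 60% in size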
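PFK 1.25 nM, F6P 0.5 mM, ATP 0.1 mM, 0.1 M TEA pH 8.0, 5 mM MgCl2, 0.01% Tween20, 0.1% BSA; 45 min RT. ADP-Glo readout. qHTS titration up to 57 uM; curves fitted, compounds curve-classed.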
PKM2 act – qHTS Assay for Activators of Human Muscle isoform 2 Pyruvate Kinase; purified PKM2, Kinase-Glo ATP luminescence, activation; response scale: 0% is enzyme alone, no compound; Potency, µM (series often up to 57.5 µM), for the others: at the highest dose activation, most hits filed as activators; 260,000 compounds, 0.34% hits; further: on the % scale 0 is the no-effect control and ±100 the full control effect; nearly all actives have a fitted effect of over 55% in size
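Purified hPK-M2 (>95% pure) converted ADP (0.1 mM final) to ATP with 0.5 mM PEP in 50 mM imidazole pH7.2, KCl, MgCl2, Tween 20, BSA; 1 h at room temperature. ATP detected by Kinase-Glo luminescence.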
ELG1 DNA repair – qHTS screen for small molecules that inhibit ELG1-dependent DNA repair in human embryonic kidney (HEK293T) cells expressing luciferase-tagged ELG1. HEK293T ELG1-luciferase reporter, luminescence, 16 h; DNA damage induced by 5-fluorouridine. Potency, µM (doses to about 46.1 µM), without a hit: at the highest dose activity change, negative = inhibition, usual class: inhibitors. 330,000 compounds, 2.3% hits. AID 504467, 2011; further: on the % scale 0 is the no-effect control and ±100 the full control effect; nearly all actives have a fitted effect of over 55% in size
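Overnight (16 hr) co-exposure of 2,000 cells/well to 5-fluorouridine and compound at 37 °C preceded detection. Luciferase was quantified via ONE-Glo luminescence; loss of signal denotes inhibition.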
Rango dissoc inh – qHTS Assay for Inhibitors of RanGTP induced Rango (Ran-regulated importin-beta cargo) - Importin beta complex dissociation. Snurportin-1 (Homo sapiens) + GTP-binding nuclear protein Ran (Homo sapiens) + Importin …. Biochemical FRET Rango-importin beta, RanGTP-induced dissociation. Potency, µM (top dose mostly 46.1 µM), for inactives: at the top dose activity change, negative = inhibition. 340,000 compounds, 0.071% hits; calls by dose curve; further: % of control where 0% means no effect; nearly all actives have a fitted effect of over 45% in size
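Compounds sat 5 min at room temperature with 0.1 uM Rango biosensor plus 0.25 uM importin beta, then FRET pre-read. RanGTP-RCC1 (0.6 uM Ran, 2mM GTP, 0.2 uM RCC1) added for 45 min, and the CFP/YFP post-read measured blocked complex dissociation.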
* hit, by the source's call; i = inactive; ? = inconclusive; nt = no result given; [ ] = another dose, or the depositor's remark. Unless noted, the call rests on the fitted dose curve; in most records, active means well fitted curve in the direction sought with a large enough effect; inconclusive means small, poorly fitted or top-dose-only effect, or another doubt; inactive means no such curve, though single readings can be large; an effect the other way counts as inactive or inconclusive. Potency means the concentration at half of the fitted maximal effect.

SMILES | PGK inhibitor | Rango-impB inh | Tb PFK block | PKM2 act | ELG1 DNA repair | Rango dissoc inh
COc1cccc(C(=O)Nc2ccccc2N2CCCC2)c1 | i | -3% | 0% | 8% | -5% | -8%
O=C(c1cccc(S(=O)(=O)N2CCCc3ccccc32)c1)N1CCN(c2ccccc2)CC1 | i | -2% | 3% | nt | ? | 3%
CCCc1nc2c(=O)n(C)c(=O)nc-2n(C)n1 | ? | -4% | 0% | -1% | 4.6µM* | -10%
O=c1[nH]c(CN2CCN(S(=O)(=O)c3ccccc3C(F)(F)F)CC2)nc2sc3c(c12)CCCC3 | 5% | -5% | -2% | -8% | 16µM* | -8%
COc1ccccc1N(C)S(=O)(=O)c1ccc(C(=O)Nc2nnc(C)s2)cc1 | 0% | ? | 13% | nt | 1% | 32%
COCCNC(=O)c1ccc(C2SCC(=O)N2CCc2ccccc2)cc1 (stereo not drawn) | -3% | -1% | -1% | -7% | 18% | -5%
CCOC(=O)C(=Cc1cc(=O)c(OC)co1)C(=O)OCC | -2% | 1% | -1% | ? | 5.8µM* | -6%
N#CCCn1nc(-c2ccc([N+](=O)[O-])cc2)cc1Nc1ccccc1NC(=O)C(F)(F)F | -8% | 2% | -4% | -7% | 18µM* | -16%
CCc1ccc(NC(=O)Nc2ccccc2OCc2cc(=O)n3ccccc3n2)cc1 | -5% | nt | nt | nt | nt | nt
COc1cc(OC)c(N(C)S(=O)(=O)c2cccc(C(=O)Nc3nccs3)c2)cc1Cl | -9% | -4% | 5% | nt | 23µM* | 13%
COc1ccc(CNC(=O)c2c(N)n(CCCN3CCOCC3)c3nc4ccccc4nc23)cc1 | -11% | ? | 2% | 12% | 21µM* | ?
COc1cc(OC)c(NC(=O)CN(C)S(=O)(=O)c2ccc3c(c2)CCCC(=O)N3)cc1Cl | 8% | nt | nt | nt | nt | nt
COc1cccc(/C=N/NC(=S)Nc2cccc(S(=O)(=O)N(C)C)c2)c1 | -6% | 0% | -18% | -4% | -4% | 28%
COc1ccccc1CNC(=O)C1CCN(c2nn3c(=O)cc(C)nc3s2)CC1 | -3% | nt | nt | nt | nt | nt
Cc1ccc(N=Cc2c(O)n(-c3nccs3)c(=O)c3ccccc23)cc1 | -2% | ? | -2% | -16% | 18µM* | -11%
Cc1ccc(C)c(N2CCN(C(=O)Cn3nc(Cc4cccnc4)c4ccccc4c3=O)CC2)c1 | -5% | nt | nt | nt | nt | nt
COc1ccc(NC(=O)Cn2cc(S(=O)(=O)Cc3ccccc3)c3ccccc32)c(OC)c1 | -7% | -3% | 1% | 1% | 15µM* | 4%
O=C(CC1CC2CCC1C2)N1CCN(S(=O)(=O)c2ccccc2C(F)(F)F)CC1 (stereo not drawn) | -6% | -2% | 0% | nt | 11µM* | -11%
COc1ccc(/C=N/NC(=O)c2cccc(C(=O)N/N=C/c3ccc(OC)c(OC)c3)n2)cc1OC | 0% | 5% | -5% | nt | ? | -11%
O=C(c1ccccc1)N1CCC(c2nc3c(nnn3Cc3ccccc3Cl)c(=O)[nH]2)CC1 | 2%[11.5 µM] | 4% | -4% | -20% | ? | 6%
Cc1ccccc1-c1cc(C(=O)NCc2cccc(C(F)(F)F)c2)n(CC2CC(c3cccnc3)=NO2)n1 (stereo not drawn) | -7% | 1% | -8% | nt | 16µM* | -4%
COc1ccccc1NC(=O)c1ccc(-c2nn(C)c(=O)c3ccccc23)cc1 | i | 0% | -1% | 3% | ? | -4%
COc1c(/C=N/NC(=O)[C@H]2C[C@@H]2c2ccccc2)c(CCN(C)C(C)=O)cc2c1OCO2 | -18% | 1% | -2% | 0% | 13µM* | 1%
O=C1C=CC(=O)N1c1ccc(Sc2ccc([N+](=O)[O-])cc2)cc1 | nt | nt | -13% | 32µM* | ? | nt
O=C(NCc1cccc(C(F)(F)F)c1)c1cc(-c2ccccc2)nn1CC1CC(c2cccnc2)=NO1 (stereo not drawn) | -2% | 3% | nt | nt | nt | -4%
SMILES | PGK inhibitor | Rango-impB inh | Tb PFK block | PKM2 act | ELG1 DNA repair | Rango dissoc inh
CCN1C(=O)[C@H]2[C@@H](c3ccc(Cl)cc3)N3C(=O)CN(CCOC)C(=O)[C@@]3(C)[C@H]2C1=O | 6% | 2% | 0% | -1% | 6% | 24%
CCn1nnc(-c2ccccc2NC(=O)c2cc(OC)c(OC)c(OC)c2)n1 | 0%[11.5 µM] | 2% | 2% | 0% | 16µM* | 5%
O=C(CSc1nc2ccccc2[nH]1)N1CCN(c2ccccc2)CC1 | -10% | 0% | 1% | -5% | 2% | 12%
CSc1ccccc1C(=O)OCC(=O)NC1CC1 | 1% | nt | nt | nt | nt | nt
Cc1ccc(Nc2nc(N3CCN(C)CC3)nc(N)c2[N+](=O)[O-])cc1C | nt | nt | -7% | -2% | 8.2µM* | nt
COc1ccc(-c2[nH]c(-c3ccccc3)nc2SCC(=O)NCc2ccco2)cc1OC | -1% | -1% | -6% | -10% | ? | 6%
COc1ccc(NC(=O)CCCc2ccccc2)c(OC)c1 | -2% | 0% | 0% | 0% | ? | 16µM*
CCOC(=O)c1cnc2c(C)cccc2c1Nc1cccc(C(=O)O)c1 | 1% | -3% | -4% | 2% | 7% | -15%
COc1ccc2oc3cc(C)[n+]([O-])c(-c4ccc(Br)cc4)c3c2c1 | 1% | 3% | 3% | -2% | 21µM* | 5%

Screening results: PubChem, National Center for Advancing Translational Sciences (NCATS)
